High-throughput results deposited in PubChem by several laboratories.
tim23-1 inh: inhibits growth of tim23-1 mutant yeast. S. cerevisiae tim23-1 growth, BacTiter-Glo luminescence, 24 h. inhibition, % at 20 µM. hit rate 1.3% among 330,000. AID 463212;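 active means growth inhibition of the mutant yeast at or above 50%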;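 further: temperature-sensitive mutant grown at 25 °C; plate controls were DMSO-treated mutant yeast for no effect and medium wells lacking yeast for full effect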
tim10-1 inh: growth inhibitors of tim10-1 mutant yeast; S. cerevisiae tim10-1 ts strain growth, BacTiter-Glo, 24 h; inhibition, % at 20 µM; hit rate 2.2% among 330,000;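 active means inhibition of at least 40%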;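 further: mutant grown at 25 °C; 0% = DMSO wells with yeast and 100% = wells holding no yeast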
TIM10 inh: TIM10 yeast growth inhibition | inhibition, % at 10 µM | hit rate 1.4% among 330,000 | S. cerevisiae TIM10 strain growth, BacTiter-Glo luminescence, 24 h;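 active means inhibition of 40% or more at the single tested concentration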;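 further: wild-type TIM10 isogenic control strain grown at permissive 25 °C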
Rce1 inh: inhibitors of yeast Ras-converting enzyme | Q03530 | calls only | AID 2563 | hit rate 0.27% among 290,000 | yeast membranes, quenched prenylated peptide cleavage fluorescence;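 active means fall in fluorescence gain of 50% or more versus controls, with final raw signal at or below 3038400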;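 further: plate controls were neutral control wells for no effect and wells lacking membranes for full effect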
Target sequence (Q03530 whole entry, looked up): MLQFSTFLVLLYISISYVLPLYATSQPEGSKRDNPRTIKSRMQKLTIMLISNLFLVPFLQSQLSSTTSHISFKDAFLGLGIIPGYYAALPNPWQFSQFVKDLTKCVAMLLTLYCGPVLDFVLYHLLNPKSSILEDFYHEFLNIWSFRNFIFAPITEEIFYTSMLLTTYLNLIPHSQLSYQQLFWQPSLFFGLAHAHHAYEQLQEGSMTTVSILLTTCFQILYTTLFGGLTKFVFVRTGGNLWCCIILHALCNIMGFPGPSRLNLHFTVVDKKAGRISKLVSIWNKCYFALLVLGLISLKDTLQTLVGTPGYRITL
PfHsp90 set2: inhibits growth of yeast expressing Plasmodium falciparum Hsp90; S. cerevisiae expressing PfHsp90, BacTiter-Glo ATP, 48 h; yeast lacking PDR1 and PDR3 efflux regulators; inhibition, % at 9.4 µM; hit rate 0.32% among 310,000;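 active means every replicate shows inhibition above about 80%, whatever the replicate mean, limit read from the data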;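 further: 0% = DMSO neutral controls and 100% = 20 µM radicicol positive controls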
An asterisk follows results filed as active; i = inactive; . = no result given; + = active, no number. Compounds with a hit are over-represented: about 3.7% of the library has one in this group of screens.

SMILES | tim23-1 inh | tim10-1 inh | TIM10 inh | Rce1 inh | PfHsp90 set2
O=[N+]([O-])c1ccc(NC(c2ccccc2)c2ccc3cccnc3c2O)cc1 (configuration not stated) | . | . | . | . | 112.5*
O=c1c2nncn2c2cc(C(F)(F)F)ccc2n1CCNc1ncc(C(F)(F)F)cc1Cl | -4.2 | -2.7 | 0.0 | i | -3.9
O=C(COc1ccccc1F)Nc1cc(S(=O)(=O)Nc2cccc(Cl)c2)ccc1O | 10.8 | -12.0 | 7.5 | . | 1.6
CS(=O)(=O)c1ncc(Cl)c(C(=O)Nc2ccc3ccccc3c2)n1 | . | . | . | i | -15.2
CCOc1ccc(NC(=O)CCSc2ccc(C)cc2)cc1 | 30.1 | 12.8 | 13.1 | + | 3.8
CCn1cc(/C=C(\NC(=O)c2ccccc2F)C(=O)N2CCCC2)c2ccccc21 | 28.2 | 31.1 | 10.4 | + | 6.2
C/C(CC(=O)Nc1c(Cl)cccc1C(F)(F)F)=N\NC(=O)c1cnccn1 | 12.3 | 8.7 | 13.5 | i | 7.8
NCCCn1c(C(=O)c2cc(Cl)c(N)c(Cl)c2)c2ccc(C(F)(F)F)cc2[n+]1[O-] | -17.0 | 1.6 | -2.8 | + | 14.0
COc1cccc(OC)c1OCC(=O)Nc1ccc(S(=O)(=O)N2CCCC2)cc1 | 15.6 | 1.7 | 0.2 | . | .
CC(C)(C)C(O)C(Cc1ccccc1Cl)n1cncn1 (configuration not stated) | -81.1 | -42.6 | -66.4 | i | 91.8*
CC(C)NCC(O)COCCOc1ccc(Br)cc1 (configuration not stated) | 11.0 | 5.9 | -11.3 | + | -2.8
CC1CC(C)CN(C(=O)C2CCC(CNS(=O)(=O)c3ccccc3)CC2)C1 (configuration not stated) | 32.3 | 24.1 | 25.5 | i | -12.3
Cc1cc2cc(C#N)c(NCCNC(=S)NCCCN3CCOCC3)nc2cc1C | 14.8 | 12.8 | 10.9 | + | -45.9
CCN1CCN(CC(O)COc2ccc3c(C)cc(=O)oc3c2)CC1 (configuration not stated) | -5.1 | 5.6 | -26.3 | + | .
O=C(/C=C/c1ccc(F)cc1)NC(=S)NNC(=O)c1cnccn1 | 24.3 | 5.9 | -46.9 | i | 107.9*
CCOc1cc(C(=S)N2CCCCC2)ccc1OCC(=O)NCc1ccccc1 | 15.7 | 12.5 | -18.4 | i | .
CC1CC(C)C(=NNC(N)=O)C(C(O)CC2CCC(=O)NC2=O)C1 (configuration not stated) | . | . | . | . | 114.1*
COc1ccc(OCC(=O)N/N=C/C(C)=C/c2ccco2)c(Br)c1 | -12.4 | -33.6 | -23.4 | i | -8.2
Cc1cccc(-c2oc3ccccc3c2C#CCCCCO)c1 | 5.5 | 17.7 | 7.6 | + | -5.2
COc1ccc(C(=O)Nn2c(CCC(=O)O)ccc2-c2ccc(C)cc2)cc1OC | -10.5 | 9.3 | 9.8 | i | 31.4
Cn1nc(C(=O)NCc2ccccc2)c2c1-c1ccccc1S(=O)(=O)C2 | 16.4 | 16.3 | 7.2 | i | 14.8
CC(=NNC(=S)Nc1ccccc1Cl)c1ccccn1 | . | . | . | . | 99.3*
CCC(C)(C)n1nnnc1C(c1cccnc1)N1CCC(Cc2ccccc2)CC1 (configuration not stated) | -346.4 | -56.5 | -44.9 | i | 83.2*
Cc1ccc(NC(=O)c2cc(N3C(=O)C=CC3=O)ccc2N2CCOCC2)cc1Cl | . | . | . | i | 104.6*
Cc1cccc(N2CCN(C(=O)Cn3sc4nc(C)cc(C)c4c3=O)CC2C)c1 (configuration not stated) | -1.9 | -47.8 | -5.7 | i | 167.3*
SMILES | tim23-1 inh | tim10-1 inh | TIM10 inh | Rce1 inh | PfHsp90 set2
CC1=CC2=NC(=O)CC(C)(C(=O)N(CC(=O)NC3CCCC3)Cc3ccccc3)N2C=C1 (configuration not stated) | -3.7 | -5.1 | 3.3 | + | 6.5
CCC(C)[C@@H](NC(=O)OC(C)(C)C)c1nnc(S(=O)(=O)Cc2cccc(C)c2)o1 (some centres not stated) | . | . | . | i | 121.3*
O=C(Nc1ccc(Cl)cc1)Nc1ccc(Cl)c(Cl)c1 | 32.8 | 29.8 | 19.5 | . | .
COc1ccc(/C(C)=N/NC(=S)Nc2cc(C)ccc2C)cc1 | 39.2 | 31.7 | 34.7 | i | -12.8
Nc1ccc2c(C(F)(F)F)cc(C(F)(F)F)nc2n1 | -0.7 | 0.2 | 5.2 | + | -3.6
COc1ccc(OC)c(/C=N/NC(=O)CSc2cc(C)nc3c(OC)cccc23)c1 | 8.2 | 9.2 | 16.6 | + | -6.3
N#Cc1cc2c(cc1NC(=O)CCn1cnnn1)OCO2 | -6.3 | -6.0 | -4.7 | i | -19.8
CC(=O)N1CCN(Cc2nc(-c3cccc(Cl)c3)no2)CC1 | 15.3 | 3.1 | -18.1 | i | .
